Activity calls are given as the source filed them. How the source made its calls: active means hit-call score of the fitted dose curve at least 0.9, where 1 is the maximum; inactive means score below 0.9.
Read-out: not listed separately
Assay: BSK_CASM3C_SRB: Viability Assessment in the BioMAP Diversity Plus: CASM3C Assay (AID 2283050);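 further: total protein by SRB staining as cytotoxicity measure in parallel cultures; cells exposed to compound for 24 h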
Settings: primary human coronary artery smooth muscle cells

Structure (SMILES) | outcome | AC50
CCC(C)(CC)c1cc(NC(=O)c2c(OC)cccc2OC)on1 | inactive | 
Nn1cnnc1 | inactive | 
CCCCCCCCOC(=O)c1ccccc1C(=O)OCCCCCCCC | inactive | 
Clc1ccc(Cl)cc1 | inactive | 
Cc1ccccc1O | inactive | 
Cc1cc(-c2ccc(N)c(C)c2)ccc1N | inactive | 
CC#Cc1cc(C)nc(Nc2ccccc2)n1 | inactive | 
CO/C=C(/C(=O)OC)c1ccccc1COc1cccc(C(F)(F)F)n1 | inactive | 
ClC1=C(Cl)[C@]2(Cl)[C@@H]3[C@@H](Cl)[C@H]4O[C@H]4[C@@H]3C1(Cl)C2(Cl)Cl | inactive | 
C=CC(=O)NCNC(=O)C=C | inactive | 
CCCCCCCCCc1ccc(O)cc1 |  | 34.1 µM (active)
N#Cc1ccc(N(CC(N)=O)CC(F)(F)F)cc1C(F)(F)F | inactive | 
CCC(C)(c1ccc(O)cc1)c1ccc(O)cc1 | inactive | 
O=C(N[C@H]1CN2CCC1CC2)c1cc2ccoc2cn1 | inactive | 
ClC1=C(Cl)[C@]2(Cl)[C@@H]3[C@@H]4C[C@@H]([C@H]5O[C@@H]45)[C@@H]3[C@@]1(Cl)C2(Cl)Cl | inactive | 
O=C(NC(=O)c1cc(F)c(F)cc1Cl)Nc1cc(F)ccc1N1CCC(C(=O)O)CC1 | inactive | 
O=S(=O)(O)C(F)(F)C(F)(F)C(F)(F)C(F)(F)C(F)(F)C(F)(F)F | inactive | 

Structure (SMILES) | outcome | AC50
C1CC2OC2CC1C1CO1 (stereo unspecified) | inactive | 
ClC1=C(Cl)[C@]2(Cl)[C@@H]3[C@H]4C[C@H]([C@@H]5O[C@H]45)[C@@H]3[C@@]1(Cl)C2(Cl)Cl | inactive | 
C[C@]12CCC(=O)C=C1CC[C@@H]1[C@@H]2CC[C@]2(C)C(=O)CC[C@@H]12 | inactive | 
CCC(C)c1cc([N+](=O)[O-])cc([N+](=O)[O-])c1O (stereo unspecified) |  | 30.2 µM (active)
CCC(=O)O[C@H]1CC[C@H]2[C@@H]3CCC4=CC(=O)CC[C@]4(C)[C@H]3CC[C@]12C | inactive | 
Clc1ccc(C(Cl)(Cl)Cl)cc1 | inactive | 
Oc1ccc(Cl)cc1Cl | inactive | 
C[C@]12CCC(=O)C=C1CC[C@@H]1[C@@H]2CC[C@@]2(C)[C@H]1CC[C@]2(C)O | inactive | 
CC(C)C(=O)OCC(C)(C)C(OC(=O)C(C)C)C(C)C (stereo unspecified) | inactive | 
O=NN(c1ccccc1)c1ccccc1 | inactive | 
Oc1ccc(C(c2ccc(O)cc2)(C(F)(F)F)C(F)(F)F)cc1 |  | 27.9 µM (active)
CCCCCCOC(=O)c1ccccc1C(=O)OCCCCCC | inactive | 
Sc1ccccc1 | inactive | 
Clc1ccc(C(c2ccccc2Cl)C(Cl)(Cl)Cl)cc1 (stereo unspecified) |  | 22.8 µM (active)
c1cc2ccc3cccc4ccc(c1)c2c34 | inactive | 
CCCN(CCC)N=O | inactive | 

Read-out: Thrombomodulin, THBD (gene 7056)
Assay: BSK_CASM3C_Thrombomodulin: BioMAP Diversity Plus: CASM3C Assay for Thrombomodulin Biomarker Activity (AID 2283051);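 further: thrombomodulin protein level measured by ELISA 24 h after dosing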
Settings: primary human coronary artery smooth muscle cells; actives raise or lower the signal

Structure (SMILES) | outcome | AC50
CCC(C)(CC)c1cc(NC(=O)c2c(OC)cccc2OC)on1 | inactive | 
Nn1cnnc1 | inactive | 
CCCCCCCCOC(=O)c1ccccc1C(=O)OCCCCCCCC | inactive | 
Clc1ccc(Cl)cc1 | inactive | 
Cc1ccccc1O | inactive | 
Cc1cc(-c2ccc(N)c(C)c2)ccc1N | inactive | 
CC#Cc1cc(C)nc(Nc2ccccc2)n1 | inactive | 
CO/C=C(/C(=O)OC)c1ccccc1COc1cccc(C(F)(F)F)n1 | inactive | 
ClC1=C(Cl)[C@]2(Cl)[C@@H]3[C@@H](Cl)[C@H]4O[C@H]4[C@@H]3C1(Cl)C2(Cl)Cl | inactive | 
C=CC(=O)NCNC(=O)C=C | inactive | 
CCCCCCCCCc1ccc(O)cc1 |  | 37.8 µM (active)
N#Cc1ccc(N(CC(N)=O)CC(F)(F)F)cc1C(F)(F)F | inactive | 
CCC(C)(c1ccc(O)cc1)c1ccc(O)cc1 |  | 26.5 µM (active)
O=C(N[C@H]1CN2CCC1CC2)c1cc2ccoc2cn1 | inactive | 
ClC1=C(Cl)[C@]2(Cl)[C@@H]3[C@@H]4C[C@@H]([C@H]5O[C@@H]45)[C@@H]3[C@@]1(Cl)C2(Cl)Cl | inactive | 
O=C(NC(=O)c1cc(F)c(F)cc1Cl)Nc1cc(F)ccc1N1CCC(C(=O)O)CC1 | inactive | 
O=S(=O)(O)C(F)(F)C(F)(F)C(F)(F)C(F)(F)C(F)(F)C(F)(F)F | inactive | 

Structure (SMILES) | outcome | AC50
C1CC2OC2CC1C1CO1 (stereo unspecified) | inactive | 
ClC1=C(Cl)[C@]2(Cl)[C@@H]3[C@H]4C[C@H]([C@@H]5O[C@H]45)[C@@H]3[C@@]1(Cl)C2(Cl)Cl | inactive | 
C[C@]12CCC(=O)C=C1CC[C@@H]1[C@@H]2CC[C@]2(C)C(=O)CC[C@@H]12 | inactive | 
CCC(C)c1cc([N+](=O)[O-])cc([N+](=O)[O-])c1O (stereo unspecified) | inactive | 
CCC(=O)O[C@H]1CC[C@H]2[C@@H]3CCC4=CC(=O)CC[C@]4(C)[C@H]3CC[C@]12C | inactive | 
Clc1ccc(C(Cl)(Cl)Cl)cc1 | inactive | 
Oc1ccc(Cl)cc1Cl | inactive | 
C[C@]12CCC(=O)C=C1CC[C@@H]1[C@@H]2CC[C@@]2(C)[C@H]1CC[C@]2(C)O | inactive | 
CC(C)C(=O)OCC(C)(C)C(OC(=O)C(C)C)C(C)C (stereo unspecified) | inactive | 
O=NN(c1ccccc1)c1ccccc1 |  | 4.46 µM (active)
Oc1ccc(C(c2ccc(O)cc2)(C(F)(F)F)C(F)(F)F)cc1 |  | 29.2 µM (active)
CCCCCCOC(=O)c1ccccc1C(=O)OCCCCCC |  | 17.5 µM (active)
Sc1ccccc1 | inactive | 
Clc1ccc(C(c2ccccc2Cl)C(Cl)(Cl)Cl)cc1 (stereo unspecified) |  | 19.6 µM (active)
c1cc2ccc3cccc4ccc(c1)c2c34 | inactive | 
CCCN(CCC)N=O | inactive | 
